The target of experiment [1] is T1, Inhibitor of nuclear factor kappa-B kinase subunit epsilon (Homo sapiens) (UniProt Q14164).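 Also: reported values are averaged percent inhibition figures against human IKKε.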
T1 sequence (whole entry): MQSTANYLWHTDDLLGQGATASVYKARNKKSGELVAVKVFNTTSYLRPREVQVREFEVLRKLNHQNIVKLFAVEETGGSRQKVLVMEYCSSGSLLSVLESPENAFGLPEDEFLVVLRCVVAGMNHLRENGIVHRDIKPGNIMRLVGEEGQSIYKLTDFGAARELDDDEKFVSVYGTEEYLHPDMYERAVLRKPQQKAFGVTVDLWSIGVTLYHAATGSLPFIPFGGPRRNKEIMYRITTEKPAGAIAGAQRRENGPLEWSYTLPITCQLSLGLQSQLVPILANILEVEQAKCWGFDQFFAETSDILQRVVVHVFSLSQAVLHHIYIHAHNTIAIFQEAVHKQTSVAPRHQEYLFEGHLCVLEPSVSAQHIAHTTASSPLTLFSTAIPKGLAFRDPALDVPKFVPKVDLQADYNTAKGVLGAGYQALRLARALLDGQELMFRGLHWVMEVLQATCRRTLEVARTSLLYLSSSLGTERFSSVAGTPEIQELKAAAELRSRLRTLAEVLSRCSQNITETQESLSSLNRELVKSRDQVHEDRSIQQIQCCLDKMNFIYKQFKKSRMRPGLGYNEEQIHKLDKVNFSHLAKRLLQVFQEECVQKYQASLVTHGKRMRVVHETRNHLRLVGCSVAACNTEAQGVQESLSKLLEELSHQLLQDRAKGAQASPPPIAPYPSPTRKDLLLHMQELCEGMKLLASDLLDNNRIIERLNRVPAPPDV
Conditions: at 1 µM.

Experiment [2] has as its target T2, Serine/threonine-protein kinase Nek1 (Homo sapiens) (UniProt Q96PY6).
T2 sequence (whole entry): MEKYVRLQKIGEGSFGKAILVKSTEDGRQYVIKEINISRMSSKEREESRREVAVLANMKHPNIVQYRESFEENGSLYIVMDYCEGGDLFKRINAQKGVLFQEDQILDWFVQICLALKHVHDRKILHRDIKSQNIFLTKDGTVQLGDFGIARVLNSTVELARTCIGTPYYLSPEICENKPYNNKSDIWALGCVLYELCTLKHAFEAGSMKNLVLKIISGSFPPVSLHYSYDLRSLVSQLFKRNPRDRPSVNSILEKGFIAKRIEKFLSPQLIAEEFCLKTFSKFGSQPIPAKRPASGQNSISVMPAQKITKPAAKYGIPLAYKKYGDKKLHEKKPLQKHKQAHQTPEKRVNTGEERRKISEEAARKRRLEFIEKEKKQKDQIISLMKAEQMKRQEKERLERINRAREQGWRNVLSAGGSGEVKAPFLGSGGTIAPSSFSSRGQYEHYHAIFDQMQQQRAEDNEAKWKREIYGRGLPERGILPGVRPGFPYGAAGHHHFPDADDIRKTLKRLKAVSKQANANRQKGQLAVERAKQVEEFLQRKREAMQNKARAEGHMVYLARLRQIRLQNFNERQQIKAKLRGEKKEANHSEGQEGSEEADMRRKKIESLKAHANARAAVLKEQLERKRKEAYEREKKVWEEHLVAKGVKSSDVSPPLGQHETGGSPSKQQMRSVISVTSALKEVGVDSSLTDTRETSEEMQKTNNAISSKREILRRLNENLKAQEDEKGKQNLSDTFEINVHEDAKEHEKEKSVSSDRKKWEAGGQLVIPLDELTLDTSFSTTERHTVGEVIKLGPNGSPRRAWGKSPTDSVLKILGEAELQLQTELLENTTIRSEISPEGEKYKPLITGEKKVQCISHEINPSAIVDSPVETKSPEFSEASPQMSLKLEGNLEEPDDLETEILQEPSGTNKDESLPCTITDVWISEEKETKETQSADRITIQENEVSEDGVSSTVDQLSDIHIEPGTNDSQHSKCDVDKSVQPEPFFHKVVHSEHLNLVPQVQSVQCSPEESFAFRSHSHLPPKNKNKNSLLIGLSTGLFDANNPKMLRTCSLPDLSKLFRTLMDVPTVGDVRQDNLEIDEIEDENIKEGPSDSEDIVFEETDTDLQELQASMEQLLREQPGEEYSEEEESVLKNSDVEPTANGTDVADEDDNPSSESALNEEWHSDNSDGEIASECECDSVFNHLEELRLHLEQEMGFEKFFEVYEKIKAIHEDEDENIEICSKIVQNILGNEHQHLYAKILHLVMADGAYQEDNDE
To be noted: at 0.1 µM.

Experiment [3] concerns the target T2, Serine/threonine-protein kinase Nek1 (Homo sapiens). To be noted: at 1 µM.
The target of experiment [4] is T3, Serine/threonine-protein kinase Nek2 (Homo sapiens) (UniProt P51955).
T3 sequence (whole entry): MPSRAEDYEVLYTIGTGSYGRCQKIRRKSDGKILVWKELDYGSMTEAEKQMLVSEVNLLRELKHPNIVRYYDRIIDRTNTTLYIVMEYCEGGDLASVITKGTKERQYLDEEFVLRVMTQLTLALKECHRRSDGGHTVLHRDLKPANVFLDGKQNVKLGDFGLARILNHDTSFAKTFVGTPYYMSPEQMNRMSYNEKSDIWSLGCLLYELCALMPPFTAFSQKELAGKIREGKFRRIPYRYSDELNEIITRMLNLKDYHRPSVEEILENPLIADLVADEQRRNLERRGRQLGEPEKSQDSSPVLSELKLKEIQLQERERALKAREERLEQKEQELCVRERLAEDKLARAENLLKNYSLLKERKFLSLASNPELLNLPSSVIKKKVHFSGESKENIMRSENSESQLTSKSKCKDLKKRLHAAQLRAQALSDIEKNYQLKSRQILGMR
Conditions: at 0.1 µM.

Experiment [5] deals with T3, Serine/threonine-protein kinase Nek2 (Homo sapiens). To be noted: at 1 µM.
For experiment [6], the target named is Serine/threonine-protein kinase Nek6 (Homo sapiens) (UniProt Q9HC98). Conditions: at 0.1 µM.
For experiment [7] the target is unchanged. Conditions: at 1 µM.
Experiment [8] deals with Serine/threonine-protein kinase Nek7 (Homo sapiens) (UniProt Q8TDX7). Conditions: at 0.1 µM.
For experiment [9] the target is unchanged. Conditions: at 1 µM.
Experiment [10] concerns the target T4, Serine/threonine-protein kinase Nek9 (Homo sapiens) (UniProt Q8TD19).
T4 sequence (whole entry): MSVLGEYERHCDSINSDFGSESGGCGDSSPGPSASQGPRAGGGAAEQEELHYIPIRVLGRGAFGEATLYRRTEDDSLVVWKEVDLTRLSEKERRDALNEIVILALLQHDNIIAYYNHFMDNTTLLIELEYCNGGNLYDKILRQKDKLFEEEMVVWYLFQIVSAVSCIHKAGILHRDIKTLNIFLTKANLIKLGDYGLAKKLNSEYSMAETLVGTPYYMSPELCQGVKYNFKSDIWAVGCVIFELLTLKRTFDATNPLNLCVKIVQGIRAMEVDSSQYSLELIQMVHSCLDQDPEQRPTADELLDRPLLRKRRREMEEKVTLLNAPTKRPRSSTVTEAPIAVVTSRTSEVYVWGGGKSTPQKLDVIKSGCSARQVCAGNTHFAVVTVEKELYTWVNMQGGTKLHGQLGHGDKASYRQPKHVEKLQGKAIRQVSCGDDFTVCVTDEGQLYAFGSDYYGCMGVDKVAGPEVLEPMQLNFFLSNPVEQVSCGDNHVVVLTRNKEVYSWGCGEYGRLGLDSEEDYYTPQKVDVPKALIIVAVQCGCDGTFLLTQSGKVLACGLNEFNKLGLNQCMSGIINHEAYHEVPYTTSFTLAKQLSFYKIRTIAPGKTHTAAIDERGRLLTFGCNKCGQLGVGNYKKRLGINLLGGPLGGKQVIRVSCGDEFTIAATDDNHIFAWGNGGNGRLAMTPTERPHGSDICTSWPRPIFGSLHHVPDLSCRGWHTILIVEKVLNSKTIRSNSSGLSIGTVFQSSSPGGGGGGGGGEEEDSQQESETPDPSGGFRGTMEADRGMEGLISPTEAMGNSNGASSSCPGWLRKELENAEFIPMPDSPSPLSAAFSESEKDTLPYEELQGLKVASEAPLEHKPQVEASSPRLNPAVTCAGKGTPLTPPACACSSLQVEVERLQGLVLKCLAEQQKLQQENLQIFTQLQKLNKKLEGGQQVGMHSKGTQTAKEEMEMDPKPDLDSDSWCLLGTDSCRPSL
To be noted: at 0.1 µM.

Experiment [11] has as its target T4, Serine/threonine-protein kinase Nek9 (Homo sapiens). To be noted: at 1 µM.
In experiment [12] the target is Serine/threonine-protein kinase PLK1 (Homo sapiens) (UniProt P53350). Conditions: at 0.1 µM.
For experiment [13] the target is unchanged. To be noted: at 1 µM.
Experiment [14] has as its target T5, Dual specificity protein kinase TTK (Homo sapiens) (UniProt P33981).
T5 sequence (whole entry): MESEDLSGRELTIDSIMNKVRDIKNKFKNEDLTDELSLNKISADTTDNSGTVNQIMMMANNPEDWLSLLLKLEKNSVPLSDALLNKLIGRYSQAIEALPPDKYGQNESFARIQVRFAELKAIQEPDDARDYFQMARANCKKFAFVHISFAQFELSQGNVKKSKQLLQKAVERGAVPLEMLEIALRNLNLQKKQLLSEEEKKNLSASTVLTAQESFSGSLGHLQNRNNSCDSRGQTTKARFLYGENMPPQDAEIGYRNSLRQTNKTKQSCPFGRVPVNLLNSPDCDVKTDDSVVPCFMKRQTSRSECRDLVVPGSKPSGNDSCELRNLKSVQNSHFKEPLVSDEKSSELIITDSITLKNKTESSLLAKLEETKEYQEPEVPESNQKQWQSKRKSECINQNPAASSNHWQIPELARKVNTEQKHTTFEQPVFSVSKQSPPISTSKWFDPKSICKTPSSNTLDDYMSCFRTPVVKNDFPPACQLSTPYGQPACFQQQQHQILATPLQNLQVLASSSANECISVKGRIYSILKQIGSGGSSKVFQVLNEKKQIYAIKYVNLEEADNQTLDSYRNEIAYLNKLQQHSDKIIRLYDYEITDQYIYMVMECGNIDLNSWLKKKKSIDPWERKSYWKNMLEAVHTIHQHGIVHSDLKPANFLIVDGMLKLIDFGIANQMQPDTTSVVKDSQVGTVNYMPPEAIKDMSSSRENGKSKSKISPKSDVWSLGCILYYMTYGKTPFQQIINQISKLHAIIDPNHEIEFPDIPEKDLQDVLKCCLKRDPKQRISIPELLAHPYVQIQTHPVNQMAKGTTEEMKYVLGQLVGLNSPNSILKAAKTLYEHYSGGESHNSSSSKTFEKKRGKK
Conditions: at 0.1 µM.

For experiment [15], the system named is T6, Receptor-type tyrosine-protein kinase FLT3 (Homo sapiens), P36888 [D835Y].
T6 sequence (whole entry): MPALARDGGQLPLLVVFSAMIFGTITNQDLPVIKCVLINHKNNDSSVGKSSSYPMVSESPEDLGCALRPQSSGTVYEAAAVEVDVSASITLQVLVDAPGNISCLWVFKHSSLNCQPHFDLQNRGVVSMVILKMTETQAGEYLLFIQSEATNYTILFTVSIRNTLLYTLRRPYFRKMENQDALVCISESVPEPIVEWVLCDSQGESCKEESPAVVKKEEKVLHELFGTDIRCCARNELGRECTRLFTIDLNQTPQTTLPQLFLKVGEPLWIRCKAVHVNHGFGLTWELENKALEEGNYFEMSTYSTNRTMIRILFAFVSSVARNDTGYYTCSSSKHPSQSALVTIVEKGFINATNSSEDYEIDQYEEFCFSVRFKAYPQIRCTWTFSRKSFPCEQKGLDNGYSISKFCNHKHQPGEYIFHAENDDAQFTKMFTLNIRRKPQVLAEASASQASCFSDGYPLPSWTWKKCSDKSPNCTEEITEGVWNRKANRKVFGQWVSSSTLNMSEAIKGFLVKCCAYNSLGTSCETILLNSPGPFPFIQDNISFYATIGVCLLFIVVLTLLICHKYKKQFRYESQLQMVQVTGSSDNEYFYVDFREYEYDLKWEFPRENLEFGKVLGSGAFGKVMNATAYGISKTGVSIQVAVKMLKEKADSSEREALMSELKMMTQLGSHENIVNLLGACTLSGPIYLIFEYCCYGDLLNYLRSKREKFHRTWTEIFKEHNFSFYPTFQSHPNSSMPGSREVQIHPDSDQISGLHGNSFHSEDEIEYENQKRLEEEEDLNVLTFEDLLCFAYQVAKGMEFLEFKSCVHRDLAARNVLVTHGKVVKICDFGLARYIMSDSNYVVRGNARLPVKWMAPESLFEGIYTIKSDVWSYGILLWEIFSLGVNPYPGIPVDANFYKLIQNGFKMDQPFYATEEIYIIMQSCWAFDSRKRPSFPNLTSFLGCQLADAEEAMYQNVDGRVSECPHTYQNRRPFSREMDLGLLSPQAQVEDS
Conditions: at 1 µM.

Experiment [16] concerns the target Vascular endothelial growth factor receptor 3 (Homo sapiens) (UniProt P35916). Conditions: at 0.1 µM.
For experiment [17] the target is unchanged. To be noted: at 1 µM.
Experiment [18] deals with Macrophage colony-stimulating factor 1 receptor (Homo sapiens) (UniProt P07333). To be noted: at 0.1 µM.
The target is the same in experiment [19]. To be noted: at 1 µM.
Experiment [20] concerns the target Tyrosine-protein kinase Fyn (Homo sapiens) (UniProt P06241). To be noted: at 0.1 µM.

Sequence of Serine/threonine-protein kinase Nek7 (Homo sapiens) (Q8TDX7 whole entry, looked up): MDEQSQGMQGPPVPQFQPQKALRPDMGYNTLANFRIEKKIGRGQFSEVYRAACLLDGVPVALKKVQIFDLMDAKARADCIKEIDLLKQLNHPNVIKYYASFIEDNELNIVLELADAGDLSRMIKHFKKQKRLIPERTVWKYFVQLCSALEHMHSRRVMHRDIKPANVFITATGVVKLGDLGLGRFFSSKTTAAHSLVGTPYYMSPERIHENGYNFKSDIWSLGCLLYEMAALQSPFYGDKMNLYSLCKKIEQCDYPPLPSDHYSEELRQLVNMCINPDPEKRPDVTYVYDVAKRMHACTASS
Sequence of Vascular endothelial growth factor receptor 3 (Homo sapiens) (P35916 whole entry): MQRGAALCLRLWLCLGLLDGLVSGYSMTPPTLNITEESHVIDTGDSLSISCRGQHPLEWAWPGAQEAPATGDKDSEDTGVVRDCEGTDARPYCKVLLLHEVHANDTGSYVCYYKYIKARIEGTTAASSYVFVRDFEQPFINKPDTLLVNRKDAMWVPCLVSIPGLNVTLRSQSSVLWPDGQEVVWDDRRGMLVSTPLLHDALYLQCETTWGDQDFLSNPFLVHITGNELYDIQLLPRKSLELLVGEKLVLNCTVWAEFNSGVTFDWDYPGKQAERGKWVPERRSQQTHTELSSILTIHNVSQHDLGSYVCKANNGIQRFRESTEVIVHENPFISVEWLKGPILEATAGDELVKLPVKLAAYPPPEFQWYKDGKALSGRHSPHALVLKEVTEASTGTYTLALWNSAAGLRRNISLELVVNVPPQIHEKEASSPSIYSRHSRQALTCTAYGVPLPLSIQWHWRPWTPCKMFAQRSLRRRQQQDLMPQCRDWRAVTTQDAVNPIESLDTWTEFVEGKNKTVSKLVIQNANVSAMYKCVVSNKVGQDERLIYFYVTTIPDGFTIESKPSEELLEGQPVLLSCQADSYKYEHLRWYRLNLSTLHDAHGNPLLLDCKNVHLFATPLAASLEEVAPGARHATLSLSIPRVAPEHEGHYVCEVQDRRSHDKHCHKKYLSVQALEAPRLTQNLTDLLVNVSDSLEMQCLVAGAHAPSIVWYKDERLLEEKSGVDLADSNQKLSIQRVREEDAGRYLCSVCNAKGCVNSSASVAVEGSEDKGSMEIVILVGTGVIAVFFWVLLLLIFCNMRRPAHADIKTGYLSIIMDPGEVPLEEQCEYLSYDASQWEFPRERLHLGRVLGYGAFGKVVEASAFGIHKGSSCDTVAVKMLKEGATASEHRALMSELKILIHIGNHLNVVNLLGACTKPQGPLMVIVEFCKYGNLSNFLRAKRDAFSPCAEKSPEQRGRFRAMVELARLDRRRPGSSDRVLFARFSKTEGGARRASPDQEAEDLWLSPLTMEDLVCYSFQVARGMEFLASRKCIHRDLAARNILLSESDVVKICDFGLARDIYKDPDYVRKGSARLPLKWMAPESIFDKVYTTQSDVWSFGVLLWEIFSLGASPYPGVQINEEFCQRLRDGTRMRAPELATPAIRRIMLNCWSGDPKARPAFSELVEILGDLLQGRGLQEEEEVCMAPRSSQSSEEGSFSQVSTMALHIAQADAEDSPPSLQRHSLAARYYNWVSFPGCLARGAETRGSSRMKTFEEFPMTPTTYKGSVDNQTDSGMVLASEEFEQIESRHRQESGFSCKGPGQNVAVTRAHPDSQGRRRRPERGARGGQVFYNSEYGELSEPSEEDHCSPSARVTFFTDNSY
Sequence of Serine/threonine-protein kinase Nek6 (Homo sapiens) (Q9HC98 whole entry): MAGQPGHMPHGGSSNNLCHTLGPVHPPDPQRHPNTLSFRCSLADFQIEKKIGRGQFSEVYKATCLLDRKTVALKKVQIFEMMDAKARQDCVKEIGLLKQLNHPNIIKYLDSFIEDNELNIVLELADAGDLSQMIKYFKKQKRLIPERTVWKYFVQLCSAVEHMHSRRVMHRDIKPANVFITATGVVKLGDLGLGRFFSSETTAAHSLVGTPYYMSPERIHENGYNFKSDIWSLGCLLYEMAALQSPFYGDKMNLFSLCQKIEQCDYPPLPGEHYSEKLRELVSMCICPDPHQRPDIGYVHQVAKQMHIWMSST
Sequence of Serine/threonine-protein kinase PLK1 (Homo sapiens) (P53350 whole entry): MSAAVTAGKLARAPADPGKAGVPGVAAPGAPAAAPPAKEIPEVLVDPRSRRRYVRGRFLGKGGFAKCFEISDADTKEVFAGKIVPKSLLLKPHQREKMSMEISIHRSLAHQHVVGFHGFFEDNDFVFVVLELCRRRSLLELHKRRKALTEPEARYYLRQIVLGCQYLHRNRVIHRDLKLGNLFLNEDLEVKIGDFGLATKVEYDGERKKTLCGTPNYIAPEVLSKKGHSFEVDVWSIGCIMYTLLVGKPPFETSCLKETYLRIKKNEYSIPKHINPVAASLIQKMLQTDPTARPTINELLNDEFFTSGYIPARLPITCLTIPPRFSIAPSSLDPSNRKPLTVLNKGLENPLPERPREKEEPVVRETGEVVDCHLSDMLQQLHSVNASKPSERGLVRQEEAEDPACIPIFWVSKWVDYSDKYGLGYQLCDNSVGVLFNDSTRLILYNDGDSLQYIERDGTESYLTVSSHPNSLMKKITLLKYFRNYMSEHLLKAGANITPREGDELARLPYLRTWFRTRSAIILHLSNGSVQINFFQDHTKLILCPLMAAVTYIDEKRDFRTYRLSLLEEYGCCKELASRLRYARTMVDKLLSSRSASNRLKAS
Sequence of Macrophage colony-stimulating factor 1 receptor (Homo sapiens) (P07333 whole entry): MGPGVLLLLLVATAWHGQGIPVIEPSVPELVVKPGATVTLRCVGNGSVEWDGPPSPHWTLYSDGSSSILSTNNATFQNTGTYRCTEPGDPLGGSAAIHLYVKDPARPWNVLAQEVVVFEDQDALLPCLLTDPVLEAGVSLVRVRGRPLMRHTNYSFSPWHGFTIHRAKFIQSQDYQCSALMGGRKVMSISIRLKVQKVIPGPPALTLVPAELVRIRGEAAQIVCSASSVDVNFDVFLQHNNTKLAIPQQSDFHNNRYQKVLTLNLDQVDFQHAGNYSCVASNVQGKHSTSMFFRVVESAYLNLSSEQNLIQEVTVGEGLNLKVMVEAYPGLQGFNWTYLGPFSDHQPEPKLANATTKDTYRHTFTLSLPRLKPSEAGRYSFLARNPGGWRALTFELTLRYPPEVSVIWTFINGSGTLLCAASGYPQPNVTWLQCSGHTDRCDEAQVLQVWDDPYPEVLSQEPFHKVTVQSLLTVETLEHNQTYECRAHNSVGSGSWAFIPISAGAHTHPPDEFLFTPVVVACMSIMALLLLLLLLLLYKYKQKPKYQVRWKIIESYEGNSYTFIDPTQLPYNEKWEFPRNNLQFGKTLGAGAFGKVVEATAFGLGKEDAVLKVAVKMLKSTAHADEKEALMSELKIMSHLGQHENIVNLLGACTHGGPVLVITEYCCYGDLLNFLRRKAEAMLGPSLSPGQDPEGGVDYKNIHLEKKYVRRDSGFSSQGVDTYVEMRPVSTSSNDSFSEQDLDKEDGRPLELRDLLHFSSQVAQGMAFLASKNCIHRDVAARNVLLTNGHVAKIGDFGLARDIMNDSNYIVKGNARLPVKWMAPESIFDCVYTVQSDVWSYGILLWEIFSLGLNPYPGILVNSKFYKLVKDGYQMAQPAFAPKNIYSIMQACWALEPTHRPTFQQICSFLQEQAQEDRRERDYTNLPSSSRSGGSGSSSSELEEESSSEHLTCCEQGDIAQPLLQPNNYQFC
Sequence of Tyrosine-protein kinase Fyn (Homo sapiens) (P06241 2-537 limits assumed): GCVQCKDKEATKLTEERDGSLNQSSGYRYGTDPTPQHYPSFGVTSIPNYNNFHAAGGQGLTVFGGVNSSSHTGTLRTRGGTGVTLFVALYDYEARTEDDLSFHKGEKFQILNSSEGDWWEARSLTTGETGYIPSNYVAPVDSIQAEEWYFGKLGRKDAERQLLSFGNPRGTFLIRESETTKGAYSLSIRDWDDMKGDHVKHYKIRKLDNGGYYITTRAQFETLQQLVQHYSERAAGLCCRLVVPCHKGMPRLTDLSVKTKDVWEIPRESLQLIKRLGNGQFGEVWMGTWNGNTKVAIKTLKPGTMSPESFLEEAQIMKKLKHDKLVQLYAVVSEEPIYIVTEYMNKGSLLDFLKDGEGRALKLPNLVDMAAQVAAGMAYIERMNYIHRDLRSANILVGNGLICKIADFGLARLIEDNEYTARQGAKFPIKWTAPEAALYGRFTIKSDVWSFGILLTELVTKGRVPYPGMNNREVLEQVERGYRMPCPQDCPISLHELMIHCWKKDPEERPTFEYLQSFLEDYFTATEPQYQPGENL

Consider `CCS(=O)(=O)c1ccc(OC)c(Nc2ncc(-c3cccc(OC)c3)o2)c1`, for which the inhibition (commonly the drop in the measured response relative to a control, in per cent) was 4.13% in experiment [1]; 0.44% in experiment [2]; 1.45% in experiment [3]; 2.73% in [4]; 2.94% in [5]; -1.47% in experiment [6]. For the same molecule, the inhibition was found to be 0.87% in experiment [7]; 2.84% in experiment [8]; 2.42% in experiment [9]; 4.19% in [10]; 4.07% in experiment [11]; 4.39% in experiment [12]. Besides, the inhibition in [13] stood at 1.04%; in experiment [14], 2.75%; in experiment [15], 78.5%; in experiment [16], 27.6%; in [17], 77.8%; in [18] it was 26.4%. The inhibition in [19] worked out at 71.9%; in experiment [20], 27.6%.
Turning to `COc1cccc(-n2nc(C)c3c(N/N=C(\C)c4ccncc4)ncnc32)c1`, the inhibition in [1] is 1.16%; in [2] it was 1.7%; in experiment [3], -0.2%; in [4], 1.96%; in experiment [5], -1.21%; in [6] it was 1.56%. Further, the inhibition in experiment [7] was 1.26%; in experiment [8] it was 0.76%; in experiment [9], 2.39%; in [10], 4.23%; in experiment [11] it was 2.13%; in experiment [12], -0.78%. Besides, the inhibition was 2.34% in [13]; 2.35% in experiment [14]; 1.49% in [15]; 1.67% in experiment [16]; 1.25% in [17]; -1.96% in experiment [18]. Moreover, the inhibition in experiment [19] amounted to 5.8%; in experiment [20] it was 1.21%.
